# According to PubChem BioAssay (EPA / NIEHS):
# Where “and” joins values, the source holds several entries; their conditions need not be identical. Identical values can stand only once. Calls of active or inactive are those of the source. Rule for the calls: active = hit-call score of the fitted dose curve at least 0.9, where 1 is the maximum; inactive = score below 0.9.
# Read-out: UDP glucuronosyltransferase (UGT1A1), UGT1A1 (gene 54658)
# Experiment: LTEA_HepaRG_UGT1A1: Life Technologies and Expression Analysis (LTEA) Assay for UDP glucuronosyltransferase (UGT1A1) using HepaRG (AID 2283538)
# Conditions: mRNA level, 48 h; actives raise or lower the signal
# Experimental: LTEA_HepaRG is a cell based, multiplexed-readout assay that uses HepaRG, a human liver cell line, with measurements taken at 48 hours after chemical dosing on a 96-well plate.LTEA_HepaRG_UGT1A1 is one of 102 assay component(s) measured in the LTEA HepaRG cell culture assay. It is a marker of Steatosis/NR mediated metabolism.Data from the assay component LTEA_HepaRG_UGT1A1 was analyzed into 1 endpoint. This assay endpoint, LTEA_HepaRG_UGT1A1, was analyzed with bidirectional fitting relative to DMSO as the negative control and baseline of activity. Using a type of inducible reporter, measures of mRNA induction for gain or loss-of-signal activity can be used to understand regulation of transcription factor activity. To generalize the intended target to other relatable targets, this assay endpoint is annotated to the transferase intended target family, where the subfamily is glucuronosyltransferase.
# A total of 1060 chemcials from the ToxCast library were tested in eight-point concentration-response experiments. Cell culture and cytotoxicity assays were conducted at Thermo Fisher Scientific's Custom Services facility (Madison, WI). A single lot of human HepaRG cells (Thermo Fisher Scientific, Frederick, MD) was used for the cell culture experiments. 96-well format collagen type I coated plates of human HepaRG cells were prepared using established methods. Briefly, cryopreserved HepaRG cells were thawed, plated at a density of approximately 100,000 cells/well in HepaRG Thaw, Plate, and General Purpose media (HPRG770, Thermo Fisher Scientific), and incubated for 48 hours. 0.5% DMSO was selected as vehicle control to balance the requisite need of DMSO in HepaRG cultures to maintain differentiation (for example, baseline metabolism, proportions of hepatocytes vs. cholangiocytes), while enabling further hepatic receptor pathway activation (for example, PXR and CAR) in response to chemical exposure. 48 hours after plating, the culture medium was replaced with HepaRG Serum-Free Incudtion Media. Cells were exposed to each test chemical in duplicate and maintained in CO2 incubators for another 48 hours. Chemical plates were thawed to room temperature and 200x concentrations of treatment groups were prepared. 8-point conentration-reponse curves were made with the highest exposure at 100 uM, followed by half-log dilutions, all in 0.5% DMSO. Each test plate contained variouse controls, induction positive controls (1mM phenobarbital), cytotoxicity positive controls ([…] aflatoxin B1), vehicle controls (0.5% DMSO), and total lysis controls (0.5% DMSO). Cell morphology images were taken using an Essen IncuCyte FLR automated microscope, with six 96-well plates imaged in about 24 minutes. Images were captured and exported and JPEG files. Spent culture media was transfered to black-well plates for the LDH assay, and remaining media was sorted at -80 C for later use. Cells were treated with RLT buffer and frozen until shipped for gene expression analysis. Total RNA was isolated from the cell suspension in 75 uL of Buffer RLT (Qiagen, Germantown, MD 20874) by Quintiles/Expression Analysis (Durham, NC) using a custom isolation procedure. Total RNA from each plate well was transferred to a preamplification plate. Fluidigm's 96.96 Dynamic ArrayTM (Fluidigm, Amsterdam, the Netherlands) technology was used for gene expression analyses by quantitative reverse transcription polymerase chain reaction (qRT-PCR, performed by Quintiles/Expression Analysis, Durham, NC)89. Standard TaqManTM Assays (Applied Biosystems/ThermoFisher Scientific, Foster City, CA) were used to assess the expression of 93 genes selected based on their selectivity and sensitivity to important hepatic receptors known to be modulated by environmental chemicals; importance in human hepatocyte functionality; and hepatotoxicity. […]
Compound,outcome,AC50
Cn1sc(Cl)cc1=O,inactive,–
CC(C)(C)c1cc(O)ccc1O,inactive,–
ClC1(Cl)C2(Cl)C3(Cl)C4(Cl)C(Cl)(Cl)C5(Cl)C3(Cl)C1(Cl)C5(Cl)C24Cl (stereo unspecified),inactive,–
Cc1ccccc1N,inactive,–
CCCCCCCCc1ccc(O)cc1,–,70.1 µM (active)
COc1cc(-c2ccc(N)c(OC)c2)ccc1N,–,25.4 µM (active) and 22.1 µM (active)
O=c1[nH]c(=O)[nH]c(=O)[nH]1,inactive,–
CCC(C)(C)c1ccc(O)c(C(C)(C)CC)c1,inactive,–
CC(C)(c1ccccc1)c1ccc(O)c(C(C)(C)c2ccccc2)c1,–,12.2 µM (active)
CC(C)(C)CC(C)(C)c1ccc(O)cc1,inactive,–
O=C(O)C(F)(F)C(F)(F)C(F)(F)C(F)(F)C(F)(F)C(F)(F)C(F)(F)C(F)(F)C(F)(F)C(F)(F)F,–,31 µM (active)
CC(=O)[O][Hg][c]1ccccc1,–,32.5 µM (active)
CCC(=O)C(CC(C)N(C)C)(c1ccccc1)c1ccccc1 (stereo unspecified),inactive,–
CN(C)N=O,inactive,–
O=C(O)C(F)(F)C(F)(F)C(F)(F)C(F)(F)C(F)(F)C(F)(F)F,inactive,–
O=C1C2(Cl)C3(Cl)C4(Cl)C(Cl)(Cl)C5(Cl)C3(Cl)C1(Cl)C5(Cl)C24Cl (stereo unspecified),–,15.8 µM (active)

Compound,outcome,AC50
C=CC(=O)OCCCCCC(C)C,inactive,–
Oc1cccc2cccnc12,inactive,–
NC(=O)O,inactive,–
O=C(Nc1ccc2[nH]ccc2c1)c1cc2cc(F)ccc2n1Cc1cccc(F)c1,–,50 µM (active)
ClCC(Cl)CCl,inactive,–
CCN1CCC2(CC1)COc1cc3c(cc12)N(C(=O)c1ccc(-c2ccc(-c4nnc(C)o4)cc2C)cc1)CC3,inactive,–
O=[N+]([O-])c1ccc(O)c([N+](=O)[O-])c1,–,13.2 µM (active)
CCOP(=S)(OCC)SCSP(=S)(OCC)OCC,–,14.8 µM (active)
CC12CC1(C)C(=O)N(c1cc(Cl)cc(Cl)c1)C2=O (stereo unspecified),–,10.5 µM (active)
O=C(O)C(Cl)(Cl)Cl,inactive,–
CCOP(=S)(OCC)Oc1nc(Cl)c(Cl)cc1Cl,–,50 µM (active)
C[C@@H]1C[C@@H]([C@H](O)CC2CC(=O)NC(=O)C2)C(=O)[C@@H](C)C1,–,36.2 µM (active)
C[C@]12CCC(=O)C[C@@H]1CC[C@@H]1[C@@H]2CC[C@]2(C)[C@@H](O)CC[C@@H]12,inactive,–
CC(C)(OO)c1ccccc1,inactive,–
C=C(C)C(=O)[O][Sn]([CH2]CCC)([CH2]CCC)[CH2]CCC,–,9.35 µM (active)
